# Compounds with a hit are over-represented: about 3.5% of the library has one in this group of screens.
# Pf apPOL block: Pf-apPOL DNA polymerase inhibition | Recombinant Pf-apPOL, molecular beacon fluorescence, 1.5 h | inhibition, % at 10 µM | actives 0.25% (n = 210,000)
# mHTT-CaM PPI inh: inhibitors of human mutant huntingtin-calmodulin interaction; P42858; AlphaScreen His-mHTT/GST-CaM binding, luminescence; inhibition, % at 15 µM; actives 3.6% (n = 190,000); AID 1671202;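 further: 0% = both proteins with DMSO and 100% = one protein alone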
# * = called active by the depositor; i = inactive; . = not tested or not shown; + = active, no number; ! = not active in a repeat. No stated cut-off is given here; in the data, active means inhibition above about 50%; inactive means the rest.
SMILES,Pf apPOL block,mHTT-CaM PPI inh
COc1ccc(-c2coc3c2c(C)cc2oc(=O)c4c(c23)CCC4)cc1,86.0*,4.0
N#C/C(=C\c1ccc(O)c(Br)c1)c1nc(-c2cccc([N+](=O)[O-])c2)cs1,-1.3,7.0
Cc1cc(C)cc(NC(=O)c2csc(-c3ccc(C)n3C)n2)c1,-8.9,3.2
CC(C)NC1CCCc2c1[nH]c1ccc([N+](=O)[O-])cc21 (configuration not stated),-3.3,11.8
Oc1c(Cl)cc(Cl)cc1C=NNC(=S)NCC1CCCO1 (configuration not stated),69.9*,.
O=C(c1ccco1)N1CCCC2(C1)Nc1ccccc1NC2=NCc1ccccc1 (configuration not stated),-4.8,83.8*
CCNc1nccc(N2CCC(CC(=O)N3CCN(c4cccc(Cl)c4)CC3)CC2)n1,-5.6,50.7*
O=C(O)CN1C(=O)C(=Cc2ccc(-c3cccc4c3C(=O)c3ccccc3C4=O)o2)SC1=S,94.8*,39.2
CC1=CC(=O)C(C(C)C)=C/C1=N\OC(=O)c1ccc(C(C)(C)C)cc1,-5.4,i
COc1cc(NC(=O)N2CC3CCCN3c3ccccc32)cc(OC)c1 (configuration not stated),3.9,49.6
Cc1cccc(C(=O)N2CCC(c3nc(CCNC(=O)C4CC4)cs3)CC2)c1,-0.7,8.7
Cc1ccccc1/C=C1\C(=O)Nc2ccc(F)cc21,-9.8,100.0*
O=C(c1ccco1)N1CCc2nc3cc(-c4ccccc4Cl)[nH]n3c(=O)c2C1,-1.4,2.3
CN1CCN(c2ccc(C(=O)c3ccc(Cl)cc3)cc2[N+](=O)[O-])CC1,-7.1,61.7*
OC1C(C2COC3(CCCCC3)O2)OC2OC3(CCCCC3)OC21 (configuration not stated),1.9,-7.5
CCN(CC)c1ccc(C2N(C(=O)c3ccccc3)CCN2S(=O)(=O)c2ccccc2)cc1 (configuration not stated),1.8,37.0
O=C1OC(c2ccccc2F)=N/C1=C/c1cc(Cl)ccc1O,0.1,5.0
COCCNC(=O)C(C)C1CCN(C(=O)c2sc(-c3ccc(C)cc3)nc2C)CC1 (configuration not stated),-2.8,10.1
CC(=O)NC1=NN(C(C)=O)C(c2ccc(OCc3ccccc3)c(OCc3ccccc3)c2)S1 (configuration not stated),-0.4,38.0
Oc1c(C=Nc2ccc(Br)cc2)[nH]c2ccc(Br)c(Cl)c12,-7.1,58.0*
C=CCN1C(=O)NC(=O)/C(=C/c2ccc(-c3ccc(Cl)c([N+](=O)[O-])c3)o2)C1=O,-2.6,11.0
COc1ccc2c(c1)CN(c1ccc(C)c(Cl)c1)CO2,-3.5,77.0*
COc1cccc2c1OC(c1ccc(F)c(F)c1)N1N=C(c3ccco3)CC21 (configuration not stated),-18.0,14.0
CN1C(=O)c2cc(NC(=O)OCc3ccccc3)ccc2Oc2ccccc21,-8.4,6.8
O=[N+]([O-])c1cccc(NC2OCC(O)C(O)C2O)c1 (configuration not stated),1.1,7.0
SMILES,Pf apPOL block,mHTT-CaM PPI inh
Cc1ccc(NC(=O)N2CCC3(CC2)Nc2cc(F)ccc2-n2cccc23)c(C)c1,-0.5,39.7
CCOc1ccc(-n2c(SCC(=O)Nc3nnc(CC)s3)nc3c(c2=O)SCC3)cc1,3.0,-2.0
CCCCN1N=C(C(=O)N2CCCCC2)S(=O)(=O)c2ccccc21,-4.3,-2.9
C=CCNC(=O)CN(c1ccc(C)cc1)S(=O)(=O)c1ccc(SC)cc1,1.2,3.6
COc1ccc(C2NC(=O)NC(C)=C2C(=O)Nc2ccc(F)c(F)c2)cc1OC (configuration not stated),65.1*!,-1.0
N#CCC(=O)N1CCN(c2ccc(Cl)c(Cl)c2)CC1,-7.6,11.6
COc1cc(OC)c2c(-c3cccc(-c4cccc(C)c4)c3)cc(=O)oc2c1,-7.5,-5.9
COCCNC(=O)C1Cc2ccccc2N2CCN(c3ccccc3F)CC12 (configuration not stated),0.2,5.0
O=C(CN1CCC(c2nnc(C(F)(F)F)o2)CC1)NCc1ccco1,-3.3,-4.5
Cc1ccc(-n2c(SCC(=O)NCc3ccco3)nc3n[nH]c(C)c3c2=N)cc1C,1.7,49.0
CCOc1cc(OCC)cc(C(=O)Nc2ccccn2)c1,-0.1,-9.2
CC1(C)CC2(CCS1)N1CC3(C)CN2CC(C)(C1)C3=O (configuration not stated),.,-0.1
O=C(O)c1ccc(Oc2ccccc2)nc1,2.2,.
CN1CCC2(CC1)N=C(c1cc(Cl)ccc1O)CC(c1ccccc1O)N2 (configuration not stated),-3.2,44.9
CC1=NN(c2ccccc2)C(=O)/C1=C/c1ccc(O)c(Br)c1,6.3,52.0*
Nc1nnnn1/N=C/c1cc(Br)ccc1O,.,+
COc1cccc2c1NC(c1ccc(Cl)cc1)C1CC=CC21 (configuration not stated),2.5,59.0*
CN1CCN(C(=O)CN(C)S(=O)(=O)c2ccc(Cl)cc2)CC1,7.6,-3.7
CCCCOc1ccc(-c2nc(C=Nc3ccccc3Br)c(O)o2)cc1,4.4,0.0
Cc1ccc(C(=O)CN2C3=NCCCN3c3cc(C)c(C)cc32)cc1,-1.2,-1.2
COCc1ccc(-c2c(-c3ccccc3OC)sc3ccccc23)cc1,-2.6,-38.1
C#CCOc1ccc(/C=C2\C(=O)ON=C2C)cc1OCC,-6.0,51.0*
O=C(c1cc2c(s1)CCCC2)N1CCc2nc3cc[nH]n3c(=O)c2C1,-0.6,0.6
Cc1nn(-c2ccccc2)c2nc(N3CCCC(C(=O)NCc4ccc(F)cc4)C3)sc12 (configuration not stated),-1.5,-3.1
Cc1oc(C2CCN(C(=O)CCc3ccccc3)CC2)nc1C(=O)N(C)C,0.8,6.7
SMILES,Pf apPOL block,mHTT-CaM PPI inh
O=C(O)c1[nH]c2ccccc2c1CC(=O)N1CCN(c2ccc([N+](=O)[O-])cc2)CC1,-3.1,7.0
CN(CC(=O)NCCC1=CCCCC1)S(=O)(=O)c1ccc2[nH]c3c(c2c1)CCCC3,-9.6,63.1*
O=C(NCc1cccnc1)[C@@H]1CC=C[C@@H]2CCN(Cc3ccc(Cl)c(Cl)c3)C(=O)[C@@H]21,-6.5,59.2*
Cc1nnc(N2C(=O)C(O)=C(C(=O)c3ccco3)C2c2ccccc2F)s1 (configuration not stated),-19.3,56.6*
O=C1C=CC(=O)N1c1ccc(Oc2cccc(Oc3ccc(N4C(=O)C=CC4=O)cc3)c2)cc1,-6.0,91.0*
Cc1ccc2c(c1)NC1(CCN(C(=O)CSCc3ccc(F)cc3)CC1)c1cccn1-2,-7.2,100.0*
Cc1ccnc(NC(c2ccc([N+](=O)[O-])cc2)c2ccc3cccnc3c2O)c1 (configuration not stated),-8.4,99.8*
O=C1CCN(Cc2ccccc2)CCN1[C@H](COc1ccccc1)Cc1ccccc1,-2.3,86.5*
O=C(/C=C/c1ccc2c(c1)OCO2)Nc1c2c(nn1-c1ccc(F)cc1)CSC2,-2.8,23.0
Cc1ccc(S(=O)(=O)N2CCC(=O)N([C@H](COCc3cccc(C)c3)C(C)C)CC2)cc1,-3.9,-9.0
O=C1OC(c2cccc([N+](=O)[O-])c2)=N/C1=C\c1cccs1,-1.9,13.0
Cn1nc(C(=O)NCc2ccc3c(c2)OCO3)c2c1CCN(C(=O)c1ccco1)C2,-8.5,-3.5

# Screening results: PubChem BioAssay, University of Kansas High Throughput Screening Laboratory
